SMN2 splice enh = increases expression of the SMN2 splice variant | Potency, µM (highest dose often 46.1 µM), for inactives: at the highest dose activity change, positive = activation, hits mostly activators | HEK293 SMN2-luciferase splicing reporter, luminescence, 30-36 h | hit rate 2.8% among 210,000; also: % of control where 0% means no effect; nearly all actives have a fitted effect of over 55% in size
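qHTS luciferase splicing reporter: luminescence rises when SMN2 exon 7 is included in transfected HEK293 cells. Compound exposure lasted 30-36 h at 37C, with 4.5 mM final sodium butyrate as control, followed by a ONE-Glo read.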
NPC1 promoter act = activators of NPC1 promoter | Huh7 NPC1 promoter luciferase reporter, 24 h | hit rate 2.4% among 320,000 | Potency, µM (series often up to 9.22 µM), without a hit: at the highest dose activation, usual class: activators; also: % of control where 0% means no effect; nearly all actives have a fitted effect of over 60% in size
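Luminescence read-out of NPC1 promoter-driven luciferase in stably transfected Huh7 cells; compounds delivered in DMSO and left 24 h at 37C, 5% CO2, qHTS titration format.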
ELG1 DNA repair = ELG1-dependent DNA repair inhibition | HEK293T ELG1-luciferase reporter, luminescence, 16 h; DNA damage induced by 5-fluorouridine | Potency, µM (series often up to 46.1 µM), for inactives: top-dose activity change, negative = inhibition, usual class: inhibitors | hit rate 2.3% among 330,000; also: % is scaled to controls: 0 for no effect and ±100 for the full control effect; nearly all actives have a fitted effect of over 55% in size
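5-Fluorouridine DNA damage + compound/DMSO, 2,000 cells/well, 16 h, 37 °C/5% CO2. ONE-Glo, 30 min RT, luminescence. Readout = decrease in reporter signal.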
ELG1 genotox = induces genotoxicity in HEK293T cells with luciferase-tagged ELG1. HEK293T ELG1-luciferase reporter, luminescence, 16 h. Potency, µM (series often up to 46 µM), inactives show at the highest dose activity change, positive = activation, most hits filed as activators. hit rate 1.3% among 330,000. AID 504466; also: % of control where 0% means no effect; nearly all actives have a fitted effect of over 60% in size
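HEK293T cells expressing luciferase-tagged ELG1 were treated with compound or DMSO for 16 hr at 37°C. Luciferase activity was then read after 30 min with ONE-Glo at room temperature; rising signal flags genetic stress.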
FLuc modulator = inhibits or activates purified firefly luciferase, miR-21 counter-screen; P08659; purified FLuc, Km substrates, luminescence inhibition; Potency, µM (titrated, usually from 57.5 µM), inactives show top-dose activity change, negative = inhibition, hits mostly inhibitors; hit rate 6.9% among 360,000;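 also: plate controls were vehicle for no effect and reference inhibitor for full effect; nearly all actives have a fitted effect of over 55% in size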
Target sequence (P08659 whole entry, looked up): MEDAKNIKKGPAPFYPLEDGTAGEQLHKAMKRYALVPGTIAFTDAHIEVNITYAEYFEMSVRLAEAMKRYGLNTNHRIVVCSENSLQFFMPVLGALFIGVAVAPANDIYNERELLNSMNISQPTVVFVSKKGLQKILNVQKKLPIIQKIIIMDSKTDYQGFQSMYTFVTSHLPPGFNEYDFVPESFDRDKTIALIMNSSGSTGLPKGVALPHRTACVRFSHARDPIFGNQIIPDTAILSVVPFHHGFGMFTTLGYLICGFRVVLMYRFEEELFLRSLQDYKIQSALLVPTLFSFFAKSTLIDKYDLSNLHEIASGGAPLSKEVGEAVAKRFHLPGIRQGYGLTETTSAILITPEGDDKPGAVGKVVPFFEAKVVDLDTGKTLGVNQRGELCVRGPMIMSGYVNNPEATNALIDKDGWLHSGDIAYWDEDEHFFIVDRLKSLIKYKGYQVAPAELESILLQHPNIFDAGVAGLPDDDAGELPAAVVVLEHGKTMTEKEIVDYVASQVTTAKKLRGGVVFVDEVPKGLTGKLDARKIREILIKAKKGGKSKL
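Purified P. pyralis luciferase (10nM final) with 10uM D-luciferin and 10uM ATP (Km levels) in 50mM Tris acetate pH 7.5, 10mM Mg acetate, 0.01% Tween-20, 0.05% BSA; qHTS 6-point titration, ~60 µM downward; luminescence read.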
Rab9 promoter act = activators of Rab9 promoter. Huh7 Rab9 promoter-luciferase reporter, luminescence, 24 h. Potency, µM (top dose mostly 9.22 µM), for inactives: top-dose activation, negative = inhibition, hits mostly activators. hit rate 2.8% among 320,000. AID 485297; also: % of control where 0% means no effect; nearly all actives have a fitted effect of over 60% in size
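Huh7 cells stably carrying a Rab9 promoter-luciferase reporter, 1500 cells per well in OP-MEM I with 10% FBS, treated with compound 24 hours at 37C. Luciferase activity read by luminescence after 10 minutes with Amplite reagent.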
Numbers without * were called inactive; ? = inconclusive; / = no result shown. This is a sample that favours compounds with a hit; in the whole collection about 9.3% have one here. Calls follow the shape of the dose curve; as a rule, active = well fitted curve in the direction sought with a large enough effect; inconclusive = small, poorly fitted or top-dose-only effect, or another doubt; inactive = no such curve, though single readings can be large; an effect the other way counts as inactive or inconclusive. Potency is read from the fitted curve at half-maximal effect.

SMILES | SMN2 splice enh | NPC1 promoter act | ELG1 DNA repair | ELG1 genotox | FLuc modulator | Rab9 promoter act
COc1ccc(NC(=O)c2cccc(Oc3ccccc3)c2)cn1 | / | -12% | 0% | 10% | 19µM* | 10%
CC(=O)Nc1ccc(C2NC(=O)c3ccccc3O2)cc1 (stereo unspecified) | / | 7% | -5% | -1% | -2% | 10%
Cc1c(CN2CCCC(C(=O)Nc3cccc(-n4cccn4)c3)C2)cnn1C (stereo unspecified) | / | -18% | 10% | 0% | 0% | 0%
CCOc1ccc(/C=C2\NC(=S)NC2=O)cc1 | / | -1% | -8% | 0% | 17µM* | -7%
O=C(COc1ccccc1Cl)Nc1cccc(S(=O)(=O)N2CCCC2)c1 | / | -7% | ? | -1% | 19µM* | -2%
O=C(Nc1ccc(Br)cn1)c1ccc2ccccc2c1 | / | 1.6µM* | ? | ? | 1.9µM* | 1.1µM*
Cc1snc(SCC(=O)c2ccc(F)cc2)c1C#N | 20% | ? | ? | 10% | ? | 2.8µM*
Cc1ccc(N=C2NC(=O)C(CO)(CO)S2)cc1 | / | -4% | 6% | 11% | -2% | 2%
Cc1ccc2nc(SCC(=O)c3c(N)n(C)c(=O)n(C)c3=O)[nH]c2c1 | -4% | 13% | 7% | -3% | -14% | 0%
O=C(Nc1ccccc1)Nc1ccc2ccccc2c1 | / | 2.5µM* | ? | 14% | ? | 3.5µM*
C=C(C)CSc1nc2c(c(=O)[nH]c(=O)n2C)n1CCC(C)C | -33% | -1% | ? | -3% | 1% | 0%
CCn1c(C)cc(/C=C2/NC(=O)N(c3ccccc3)C2=O)c1C | 11µM* | 3.2µM* | ? | ? | 7.6µM* | 1.4µM*
COc1ccccc1OCCNC(=O)c1cc(C2CC2)nc2c1cnn2C(C)C | / | 2% | 13µM* | -3% | 2% | -1%
COC(=O)c1ccc(-n2c(C)cc(C(=O)CSc3ccc(NC(C)=O)cc3)c2C)cc1 | -12% | 0% | ? | -8% | -12% | -2%
CCC(C(=O)NCCC1=CCCCC1)c1ccccc1 (stereo unspecified) | 1% | -4% | 1% | -2% | 0% | -1%
Cc1ccc(C(=O)OCC(=O)Nc2cccc(S(=O)(=O)N3CCOCC3)c2)o1 | / | -1% | 0% | 4% | 5% | -3%
CCOC(=O)C1=C(C)Nc2sc(C(=O)c3ccc(F)cc3)c(N)c2C1c1ccc(C(=O)OC)cc1 (stereo unspecified) | 27% | -2% | 5.2µM* | 8% | -6% | 0%
COc1ccc(N=Cc2c(C)[nH][nH]c2=O)cc1 | -8% | 4% | ? | 0% | -9% | 8%
Cc1ccc(-n2ncc3c(SCC(N)=O)ncnc32)cc1C | / | 4µM* | ? | ? | 5.4µM* | 3.2µM*
O=S(=O)(c1ccc(S(=O)(=O)N2CCCC2)cc1)N1CCCCC1 | / | -1% | 20% | 0% | 1% | 0%
Clc1cccc(N/N=C/c2ccc(N3CCOCC3)s2)c1 | -5% | -1% | ? | -9% | 9.5µM* | 21%
O=C1/C(=C/c2ccc(O)cc2)COc2ccccc21 | / | 0% | ? | 10µM* | 0.76µM* | -2%
O=C(COc1ccc2c(c1)OCO2)Nc1ccc(Cl)cn1 | / | 2µM* | ? | ? | 13µM* | 3.5µM*
O=C(Oc1cccc(NC(=O)c2ccco2)c1)c1cccc(S(=O)(=O)N2CCCC2)c1 | 29% | -3% | ? | 19% | -17% | 0%
O=C(CCCOc1ccc(Cl)cc1)N1CCCCCC1 | 20% | 12% | ? | 16µM* | -3% | 12%
SMILES | SMN2 splice enh | NPC1 promoter act | ELG1 DNA repair | ELG1 genotox | FLuc modulator | Rab9 promoter act
O=C(O)c1cc(-n2c(/C=C\c3ccc(F)cc3)nc3ccccc3c2=O)ccc1Cl | / | / | / | / | 24µM* | /
O=C(O)COc1ccc(C(=O)c2ccccc2)cc1 | / | -2% | -12% | 0% | ? | -6%
Cc1ccc2cc3cc(C(=O)N(C)c4ccccc4C)oc3nc2c1 | 16µM* | / | / | / | 6.7µM* | /
CCC(=O)Nc1cccc(-c2nc3ccccc3c(=O)o2)c1 | -10% | -4% | 9% | -3% | ? | 5%
CC(C)=CCN1CCN(Cc2cnc(N3CCOCC3)s2)CC1CCO (stereo unspecified) | / | 3.2µM* | ? | ? | 2.1µM* | 2.8µM*
O=C(CN1C(=O)S/C(=C\c2cccs2)C1=O)Nc1ccc(O)c(C(=O)O)c1 | / | -6% | 9% | 2% | ? | -13%
N#C/C(=C\c1ccncc1)c1nc2ccccc2o1 | / | 0% | ? | 3% | -17% | 11%
O=Cc1cccc(OC(=O)/C=C/c2ccco2)c1 | / | ? | ? | ? | 27µM* | 13%
COc1ccc2oc3cc(C)[n+]([O-])c(-c4ccc(Br)cc4)c3c2c1 | -65% | -8% | 21µM* | -1% | 3% | -2%
Nc1nc(Nc2ccccc2)nc2ccccc12 | 14µM* | 0.56µM* | ? | ? | 1.3µM* | 0.63µM*
COc1cc(C#Cc2c(-c3cncn3C)n(C)c3ccc(Br)cc23)cc(OC)c1 | / | / | 9.2µM* | -4% | / | /
O=C(O)COc1ccccc1/C=N/NC(=O)c1ccc(F)cc1 | -6% | -8% | -1% | 1% | 9.5µM* | 10%
COCCn1c(-c2ccc(OC)cc2)nc2ccccc21 | 4% | 1% | ? | -2% | 19µM* | 1%
O=C(Nc1ccc2c(c1)OCO2)Nc1cnccn1 | 58% | 15% | ? | ? | ? | 12%
Cc1cccc2cc(CN(Cc3cccs3)C(=S)NCC3CCCO3)c(=O)[nH]c12 (stereo unspecified) | -43% | -5% | 16µM* | -4% | 8% | -4%
Cc1ccc2nc(/C(C#N)=C/c3ccc(-c4ccccc4C(=O)O)o3)[nH]c2c1 | / | -3% | -2% | 0% | 4.3µM* | 0%
CC1(C)CC(=O)C=C(NCc2ccccc2)C1 | -5% | 4% | 0% | 1% | -2% | 4%
S=c1[nH]nc(CN2CCCCC2)n1Cc1ccccc1 | -4% | -5% | -22% | -6% | -17% | 0%
CCN(CC)CCN(C(=O)c1ccc2ncsc2c1)c1nc2cc3c(cc2s1)OCO3 | / | 0.71µM* | ? | 2.9µM* | 9.5µM* | ?
Fc1cccc(Cl)c1Cc1noc(/C=C/c2ccccc2)n1 | / | ? | ? | 15% | 13µM* | ?
c1ccc2oc(SCc3nc4ccccc4s3)nc2c1 | ? | / | / | / | 4.8µM* | /

Bioassay records: PubChem BioAssay, National Center for Advancing Translational Sciences (NCATS)
